KinaseGlo FLuc – counter-screen: inhibitors of Kinase-Glo firefly luciferase. Q27757. Potency, µM (titrated, usually from 38.3 µM), for the others: at the top dose activity change, negative = inhibition, hits mostly inhibitors. 200,000 tested, 0.28% active. Kinase-Glo luciferase, ATP luminescence, 8 min; also: nearly all actives have a fitted effect of over 60% in size
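Recombinant Kinase-Glo luciferase, 10 uM ATP (linear range), luciferin; imidazole pH 7.2 / KCl / MgCl2 / Tween / BSA buffer; 8 min RT; luminescence.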
Tau fibril ThT – blocks human tau fibril formation measured by thioflavin T. Potency, µM (highest dose often 57.4 µM), for inactives: at the top dose activity, negative = inhibition, hits mostly inhibitors. AID 1460. recombinant tau K18 P301L, heparin-induced fibrillization, ThT fluorescence. P10636. 270,000 tested, 2.1% active; also: nearly all actives have a fitted effect of over 55% in size
Target sequence (P10636 561-689 P618L limits assumed): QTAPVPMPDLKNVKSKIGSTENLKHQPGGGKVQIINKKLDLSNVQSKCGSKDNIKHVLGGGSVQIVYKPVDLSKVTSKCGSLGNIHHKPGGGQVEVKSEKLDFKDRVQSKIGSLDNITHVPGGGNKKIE
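In this qHTS, human K18 P301L tau is incubated with compound and heparin for 6 hr at 37 C, and Thioflavin T fluorescence then reports fibril load.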
NPSR antag – blocks cAMP signaling of the human neuropeptide S receptor | Potency, µM (titrated, usually from 38.3 µM), inactives show at the top dose activity change, negative = inhibition, most hits filed as inhibitors | CHO-NPSR cells, cAMP TR-FRET, antagonist mode | 220,000 tested, 1% active | Q6W5P4; also: nearly all actives have a fitted effect of over 50% in size
Target sequence (Q6W5P4 whole entry, looked up): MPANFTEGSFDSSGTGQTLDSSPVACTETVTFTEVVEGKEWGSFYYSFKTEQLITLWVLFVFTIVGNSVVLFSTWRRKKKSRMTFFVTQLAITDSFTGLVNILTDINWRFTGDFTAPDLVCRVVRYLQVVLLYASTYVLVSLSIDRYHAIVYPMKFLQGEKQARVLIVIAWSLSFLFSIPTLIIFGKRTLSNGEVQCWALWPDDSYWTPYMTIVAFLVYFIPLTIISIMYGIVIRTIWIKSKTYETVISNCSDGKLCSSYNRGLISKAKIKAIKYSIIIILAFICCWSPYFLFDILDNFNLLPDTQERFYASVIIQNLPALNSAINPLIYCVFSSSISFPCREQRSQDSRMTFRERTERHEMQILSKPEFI
Tau FP inhib – inhibitors of human tau fibril formation. P10636. AID 1468. Potency, µM (titrated, usually from 57.7 µM), for inactives: at the top dose activity, negative = inhibition, usual class: inhibitors. 280,000 tested, 0.39% active. K18 P301L tau heparin fibrillization, Alexa594 FP, 6 h; also: nearly all actives have a fitted effect of over 55% in size
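Human tau K18 […] P301L fragment, 15 uM unlabeled plus 0.24 uM Alexa 594-labeled tau (final), with compound and 20 uM heparin in 100 mM sodium acetate pH 7; 6 hr at 37 C, then Alexa 594 FP read.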
Tau fluor cs – counter-screen for tau fibril formation inhibitors; tau K18 P301L Alexa594 fluorescence, heparin fibrillization; Potency, µM (titrated, usually from 57.7 µM), without a hit: at the highest dose activity change, negative = decrease; 280,000 tested, 0.93% active; also: nearly all actives have a fitted effect of over 55% in size
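Human tau K18 P301L (15 uM unlabeled, 0.24 uM Alexa 594-labeled) in 100 mM sodium acetate pH 7 with 20 uM heparin, 6 hr at 37 C. ThT 30 uM added, 1 hr ambient; Alexa 594 FP and total fluorescence read at 555/632 nm.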
Active calls of the source: *; ? = inconclusive; . = not tested or not shown; [ ] = another dose, or the depositor's remark. The list is not random: actives were taken first. Their share in the collection is about 3.3%. Calls follow the shape of the dose curve; as a rule, active = well fitted curve in the direction sought with a large enough effect; inconclusive = small, poorly fitted or top-dose-only effect, or another doubt; inactive = no such curve, though single readings can be large; an effect the other way counts as inactive or inconclusive. % is scaled to controls: 0 for no effect and ±100 for the full control effect; potency is read from the fitted curve at half-maximal effect.

SMILES	KinaseGlo FLuc	Tau fibril ThT	NPSR antag	Tau FP inhib	Tau fluor cs
O=C(C[n+]1ccccc1)Nc1ccc(Oc2ccccc2)cc1	-2%	-10%	-11%	-1%	-13%
COc1ccc(CCNC(=O)CSc2cn(CCNC(=O)c3ccc(OC)c(OC)c3)c3ccccc23)cc1OC	.	?	.	-2%	?
Cc1ccccc1Cn1c(C)c(CNCCCc2ccccc2)c(C(=O)O)c1C	.	-1%	.	4%	6%
CCc1ccc2oc(-c3ccc(OC)cc3)cc(=Nc3c(C)n(C)n(-c4ccccc4)c3=O)c2c1	-4%	11µM*	?	9%	-30%
Oc1c(C=C2N=c3ccccc3=N2)sc(=S)n1-c1ccccc1	-1%	3%	5%	5%	1%
CC(=O)Nc1ccc2cc3ccc(NC(C)=O)cc3nc2c1	.	7.9µM*	37%[7.67 µM]	0%	?
CCC[n+]1c(C)sc2c(OC)ccc(OC)c21	.	35µM*	12%	32µM*	-20%
O=C1CSC(=NC2CCCCC2)N1	0%	22µM*	8%[46.1 µM]	?	-8%
Cc1ccc(-n2nc3c(=O)n(CCCC(=O)NCCc4ccccc4Cl)nc(C)c3c2C)cc1	.	-3%	.	1%	-2%
Cc1nc2c(-c3ccc(F)cc3)c(C)nn2c(C)c1CCC(=O)NCc1ccc(Cl)cc1	.	2%	.	-6%	-15%
O=C(Oc1ccc(Cl)c2cccnc12)c1ccco1	-7%	-9%	4µM*	-3%	-8%
O=C(Cn1cc(S(=O)(=O)N2CCN(c3ccccc3F)CC2)c2ccccc2c1=O)Nc1cccc(C(F)(F)F)c1	.	4%	.	14µM*	-25%
O=C(COc1ccc(/C=N/NS(=O)(=O)c2ccccc2)cc1)NCc1ccccc1	-2%	-7%	-14%[46.1 µM]	-7%	-25%
COc1cc(N/N=C/c2ccc(N(C)C)cc2)ncn1	?	?	-1%	10%	?
O=C(O)CCCN1C(=O)/C(=C\c2ccco2)SC1=S	-8%	22µM*	33%	?	-29%
CC(C)c1noc(-c2ccccc2OCC(=O)Nc2ccc([N+](=O)[O-])cc2)n1	.	6%	.	-1%	0%
CCc1ccc(CN(Cc2ccco2)C(=O)c2cc(-c3ccc(Cl)cc3)on2)cc1	.	1%	.	3%	-10%
COc1ccc(N2CCC(CNC(=O)Nc3cccc(OC)c3)C2)cc1 (stereo unspecified)	-3%	?	-28%[46.1 µM]	14%	16µM*[quencher]
Cc1ccc(C(=O)CSc2ncc3c(n2)-c2ccccc2N(Cc2ccc(Cl)cc2)S3(=O)=O)cc1	.	8%	.	-14%	-1%
Nc1[nH]n2c(=O)c3c(nc2c1N=Nc1ccc(Cl)cc1)CCCC3	-3%	1.4µM*	-3%[46.1 µM]	-2%	-9%
CCOC(=O)c1c(S(=O)(=O)N2CCCC(C(=O)NCc3ccc(Cl)cc3)C2)c(C)n(C)c1C (stereo unspecified)	.	4%	.	6%	0%
N#C/C(=C\c1ccc([N+](=O)[O-])cc1)c1ccccn1	-28%	?	2%	3%	-28%
CC(=O)Nc1ccc(S(=O)(=O)Oc2ccc3c(c2)C(C)=CC(C)(C)N3)cc1	-1%	?	-2%	?	14µM*[quencher]
COc1cccc(C2CC(=O)Nc3c2ccc(C)c3C)c1OC (stereo unspecified)	.	-6%	.	-1%	-10%
COc1ccc(CCC(=O)NCc2cn3ccccc3n2)cc1	.	.	-5%	-5%	-27%
SMILES	KinaseGlo FLuc	Tau fibril ThT	NPSR antag	Tau FP inhib	Tau fluor cs
COc1ccc(NC(=O)CN2C(=O)CC(c3ccc(C)c(C)c3)=Nc3ccccc32)cc1OC	.	?	.	-1%	25µM*[quencher]
Cc1cc(C)c2nc(-c3ccccn3)cc(C(=O)Nc3ccc(S(=O)(=O)Nc4cc(C)on4)cc3)c2c1	-6%	-16%	10µM*	-9%	-7%
CCOCCCN(Cc1ccco1)S(=O)(=O)c1cc2c(cc1Cl)NC(=O)CO2	.	-7%	.	-2%	-15%
CCCCC#CC1C=CC(Oc2ccc(OC)cc2)C(CO)O1 (stereo unspecified)	.	-17%[11.5 µM]	.	1%[11.6 µM]	-15%[11.6 µM]
Cc1cc(=O)[nH]c(N=N/C(=N/Nc2ccc(O)cc2)c2ccccc2)n1	7.9µM*	-2%	-36%[46.1 µM]	10%	1%
Cc1noc(C)c1C(=O)N1CCC2(CC1)CCN(c1cccc(-c3ccccc3)c1)CC2	-7%	.	.	.	.
N#C/C(=C\c1ccc(O)c(O)c1)C(=O)c1ccc(O)c(O)c1	-6%	?	-9%[46.1 µM]	0%	-25%
O=C1/C(=C/c2cccnc2)SC(=S)N1CC1CCCO1 (stereo unspecified)	1%	-17%	6%	-4%	-8%
COc1cc(SC#N)ccc1N=Cc1c(C)[nH]n(-c2ccc(C)c(C)c2)c1=O	?	18µM*	5µM*	?	-19%
O=C(N/N=C/c1ccc(-c2ccccc2[N+](=O)[O-])o1)[C@H]1C[C@@H]1c1ccccc1	-1%	4.5µM*	-9%	?	?
O=C(C[n+]1ccccc1)Nc1c(Cl)cc(Cl)cc1Cl	-9%	18µM*	58%	-62%	-39%
CC(=O)Nc1ccc(C2=NNC(=Nc3ccc(S(=O)(=O)N4CCOCC4)cc3)SC2)cc1	.	4.5µM*	-9%	?	16µM*[quencher]
Cc1cc(C(=O)COC(=O)c2ccc(N)c([N+](=O)[O-])c2)c(C)n1-c1ccc2c(c1)OCO2	-1%	?	8%	2%	?
CCOc1ccc2oc(=O)cc(CN3CCN(C(=O)c4ccc(OC)c(OC)c4)CC3)c2c1	.	1%	.	6%	3%
O=C1C(Cl)=C(NCCCO)C(=O)c2ccccc21	-7%	?	-8%[46.1 µM]	0%	-17%
O=C(Cn1c(=O)c2cccn2c2ccccc21)Nc1cc(F)ccc1F	.	3%	.	-15%	-18%
Cc1ccc(C(=O)Nc2ccc(C)c(S(=O)(=O)Nc3ccccc3Cl)c2)s1	-4%	5%	-25%	?	?
CCOc1c(OC(C)=O)ccc(/C=C/c2ccc3cccc(OC(C)=O)c3n2)c1[N+](=O)[O-]	-1%	6.3µM*	?	?	8.9µM*[quencher]
Nc1ccc(S(N)(=O)=O)cc1	-3%	-2%	.	-3%	-8%
Cc1cccc(Oc2cc(NC(=O)c3ccccc3)cc([N+](=O)[O-])c2)c1	1%	0%	-12%[46.1 µM]	-9%	7.1µM*[quencher]
Cc1ccc(Oc2cc(NC(=O)CCCn3nc([N+](=O)[O-])cc3C)cc([N+](=O)[O-])c2)cc1	1%	-7%	-20%	3%	10µM*[quencher]
CCOC(=O)c1c(C)[nH]c(C)c1S(=O)(=O)NCC(=O)Nc1cccc(SC)c1	.	-3%	.	-2%	-14%
N#C/C(=C/c1ccc(N2CCCCC2)cc1)c1cccc(F)c1	-3%	?	-19%	12%	?
Cc1ccc2[nH]c3c(=O)n(CC(=O)NCCCN4CCN(c5ccc(F)cc5)CC4)ncc3c2c1	.	?	.	-3%	-16%
CC(=O)N1CCCc2cc(S(=O)(=O)N3CCC(C(=O)NCc4cccc(C)c4)CC3)ccc21	.	-3%	.	-3%	-11%

From PubChem
